Screens deposited in PubChem by Columbia University Molecular Screening Center.
Shown is part of a subset that was picked to be rich in hits.
VCAM1 pot: enhances TNF alpha induced VCAM1 expression in HUVEC | activation, % at 2 µM | 93,000 tested, 0.19% active | AID 808 | HUVEC TNFa-stimulated VCAM-1 immunofluorescence, high-content imaging; scaled per plate to unstimulated/TNFa-only wells;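 active = activation above the screen mean plus 3 SD, with well images confirming the hit on visual review, cut at about 28% in these data, passing the limit was not always enough; inconclusive = activation above that limit but images do not confirm it; inactive = activation not above that limit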;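 also: signal is the number of cytoplasmic VCAM-1 stained grains per positive cell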
VCAM1 pot conf: potentiators of TNFa-induced VCAM1 expression, confirmation, imaging, HUVEC, triplicate retest; activation, % at 2 µM; AID 1034; HUVEC TNFa-stimulated VCAM-1 immunofluorescence imaging; 230 tested, under 10 active; shares compounds with VCAM1 pot;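 active = activation above 30% in triplicate retests at 2 µM, then confirmed by visual review of the well images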
Each line names hits and unclear results; the compound was inactive in the other large screens (follow-up assays come after a bar, where shown).

O=C(CN(C(=O)Cn1nnc(-c2cccs2)n1)c1ccc2c(c1)OCCO2)NC1CCCCC1	VCAM1 pot 56 | VCAM1 pot conf inactive
CSCCC(NC(=O)c1ccco1)C(=O)O (stereo not given)	none
O=C(N/N=C/c1cc2c(cc1Cl)OCO2)c1ccccn1	none
COc1ccc(-n2ccnc2SCC(=O)Nc2ccccc2)cc1	VCAM1 pot 81 | VCAM1 pot conf inactive
N#Cc1cc(Oc2ccccc2)c(-n2nnc3ccccc32)cc1C#N	none
Cc1ccc(C2/C(=C(/O)c3ccc(OC(C)C)cc3)C(=O)C(=O)N2CCN2CCOCC2)cc1 (stereo not given)	none
COC(=O)c1cc(NC(=O)CCc2c(C)nc3ncnn3c2C)cc(C(=O)OC)c1	none
O=C(Nc1ccc2oc(-c3ccccc3)nc2c1)c1ccc2c(c1)OCCO2	VCAM1 pot 30 | VCAM1 pot conf inactive
Cc1oc(C(=O)O)cc1CSCc1cc(C(=O)O)c(C)o1	none
CS(=O)(=O)N1CCN(C(=O)c2ccc(Br)s2)CC1	none
Cc1ccc2nc(SCC(=O)Nc3ccc4c(c3)OCCO4)[nH]c2c1	none
O=C(c1cnn2c1NC(c1ccco1)CC2C(F)(F)F)N1CCN(c2cccc(Cl)c2)CC1 (stereo not given)	none
CCOC(=O)Nc1ccc2c(c1)OCO2	none
COc1ccc(C(=O)c2ccc(N3CCN(C4CC(=O)NC4=O)CC3)cc2)cc1F (stereo not given)	none
O=C(O)C1CC=CCC1C(=O)N1CCCC1 (stereo not given)	none
CC(C)CCNC(=O)CSc1nnc(-c2ccc(S(=O)(=O)N3CCCC3)cc2)n1C	none
CC1(C)Cc2c(cnn2-c2ccccc2)C(=O)/C1=N\NC(=O)c1ccccc1	VCAM1 pot 34 | VCAM1 pot conf inactive
C=CCc1ccc(OCc2ccc(C(=O)OC)o2)c(OC)c1	none
COC(=O)c1nn(-c2cccc(C(F)(F)F)c2)c(=O)cc1Sc1ccccn1	none
O=C(Cc1ccc(Cl)cc1)Nc1ccccc1CO	none
COc1ccc(S(=O)(=O)N2CCC(C(=O)Nc3ccc(OC)c(OC)c3)CC2)cc1C	none
CCOC(=O)c1ccc(-n2[nH]c(-c3ccccc3)cc2=O)cc1	none
CN(C)S(=O)(=O)N(CC(=O)Nc1cccc(F)c1)c1ccccc1	none
COc1ccccc1CN(Cc1ccco1)S(=O)(=O)c1ccc(-n2cnnn2)c(OC)c1	VCAM1 pot 43 | VCAM1 pot conf inactive
CCOC(=O)c1ccc(NC(=O)C(C)N2C(=O)c3ccccc3C2=O)cc1 (stereo not given)	none
COc1ccc(C)cc1NC(=O)CN(Cc1nnc(-c2ccc(Cl)cc2)o1)C1CCCC1	none
Cc1ccc(NC(=O)CC2COc3ccccc3O2)cc1 (stereo not given)	none
CCOC(=O)c1ccc(-n2nc(C(F)(F)F)c3c(C)cc(=O)oc32)cc1	VCAM1 pot 57
CC(C)(C)C(=O)COC(=O)CNC(=O)c1ccc(Oc2ccccc2)cc1	none
O=C(CSc1nnnn1-c1ccccc1Cl)Nc1ccc2c(c1)OCCO2	none
O=C1OC(Nc2ccc3ncccc3c2)c2ccccc21 (stereo not given)	none
CCCc1nn(-c2ccccc2)c2c1C(c1cccs1)C(C#N)=C(N)O2 (stereo not given)	none
CN(C(=O)c1ccc(Cl)cc1)C1=CCCCC1CCC#N (stereo not given)	none
O=C(Oc1csc(=S)n1C(=O)c1ccccc1)c1ccccc1	none
CCOc1ccc(C(=O)C2CCN(CC(=O)Nc3ccccc3N3CCOCC3)CC2)cc1	none
O=C(CSc1nc2ccccc2[nH]1)Nc1ccccc1N1CCOCC1	VCAM1 pot 48 | VCAM1 pot conf inactive
O=S(=O)(Nc1ccc(-n2cccc2)cc1)c1ccccc1	none
Cc1oc(C(=O)O)cc1COc1ccc2c3c(c(=O)oc2c1)CCC3	none
CCOC(=O)c1c(C)c(C(=O)N2CCc3ccccc3C2)c(C)n1CC	none
O=C(CCCOc1ccccc1)Nc1ccc2c(c1)OCCO2	none
Nc1nnc(SCc2ccccc2F)n1-c1ccccc1	none
CCC(=O)Nc1sc2c(c1C(N)=O)CCC2	VCAM1 pot 114 | VCAM1 pot conf inactive
Nc1c(Cl)cc(Cl)cc1C(=O)OCC(=O)NC1CC1	none
COCCNC(=O)C(c1cccs1)N(C(=O)Cn1nnc2ccccc21)c1ccc(OC)cc1 (stereo not given)	none
O=C(CCCCCN1C(=O)CCC1=O)Nc1ccc2c(c1)OCCO2	none
CSc1n[nH]c(NCc2cccs2)n1	none
Cc1nonc1NC(=O)c1ccc(Cl)c(S(=O)(=O)N2CCCCC2)c1	none
CCOc1ccc(-c2nnn(CC(=O)NCc3ccc4c(c3)OCO4)n2)cc1	none
O=C(COC(=O)CCS(=O)(=O)c1ccc(Cl)cc1)NC1CCCCC1	VCAM1 pot 54 | VCAM1 pot conf inactive
COc1cccc(CNC(=O)C2CCCN(c3nn4c(=O)cc(C)nc4s3)C2)c1OC (stereo not given)	none
CCOC(=O)c1cnn(-c2nc(-c3ccc(C)cc3)cs2)c1C(F)(F)F	none
NS(=O)(=O)c1ccc(CCNC(=O)C2CCCCC2)cc1	VCAM1 pot 33 | VCAM1 pot conf inactive
COc1ccc(C(=O)NCC(C)(C)SCc2c(C)cc(C)cc2C)cc1	none
O=C1CC(N2CCOCC2)C(=O)N1c1ccc2c(c1)OCO2 (stereo not given)	none
Nc1sccc1C(=O)c1ccccc1	VCAM1 pot 66 | VCAM1 pot conf inactive
CCCN(CCC)C(=O)CSc1nc2ccccc2c(=O)n1C1CCCC1	VCAM1 pot 63 | VCAM1 pot conf inactive
COC(=O)c1ccccc1NC(=O)c1cc(-c2ccc(OC)c(OC)c2)on1	none
O=C(COc1ccc2ccccc2c1)N1CCN(c2ccccc2O)CC1	none
Cc1ccc(N2CCN(C(=O)N3CCCC3)CC2)cc1C	none
O=C(Nc1ccc(N2CCCC2)c(Cl)c1)c1cccnc1	none
CCOC(=O)C1=C(C)NC(C)=C(C(=O)OCC)C1C(=O)OC1CCOC1=O (stereo not given)	none
COc1cccc(/C=N/NC(=O)CC(=O)NCCc2ccc(OC)c(OC)c2)c1	none
COc1ccc(C(=O)Nc2cccnc2)cc1S(=O)(=O)N1CCOCC1	none
CC(C)(C)C(=O)Nc1ccccc1N1CCN(C(=O)c2ccc(Cl)cc2)CC1	none
CCOC(=O)C1=C(CSc2nc3c(cc2C#N)CN(C)CC3)OC(N)=C(C#N)C1c1ccccc1 (stereo not given)	none
Cc1ccc(-n2c(N)c(C(=O)NCc3cccnc3)sc2=S)cc1	none
O=C(CSc1nc2ccccc2[nH]1)c1ccc2c(c1)OCO2	none
O=C(Nc1cccc2ccccc12)N1CCc2ccccc2C1	none
O=C(c1ccccc1)c1cc[n+]([O-])cc1	VCAM1 pot 62 | VCAM1 pot conf inactive
COCCSc1ccccc1C(=O)NCC1CCCO1 (stereo not given)	VCAM1 pot inconclusive | VCAM1 pot conf inactive
CCOCCCNC(=O)CCSc1ccc(C)cc1	none
Cc1ccc(-c2nnc(SCC(C)C)n2C)cc1	none
CC1(C)CC(=O)c2cnc(N3CCc4ccccc4C3)nc2C1	none
C=CCNC(=O)CCCOc1ccc(C)cc1	none
CNC(=S)N1N=C(c2ccc(Br)cc2)CC1c1ccc(Br)cc1 (stereo not given)	VCAM1 pot 69 | VCAM1 pot conf inactive
COc1ccc(N2C(=O)CC(N3CCN(S(=O)(=O)c4c(F)cccc4F)CC3)C2=O)cc1OC (stereo not given)	VCAM1 pot 57 | VCAM1 pot conf inactive
COC(=O)C(CC(C)C)NC(=O)c1ccc(F)cc1 (stereo not given)	none
